Assay outcomes from PubChem BioAssay.
Sampled rows, rich in hits. Any-hit rate of the full collection: about 7.6%.
HCV NS3h FP – HCV NS3 helicase inhibitors, primary screen, biochemical, fluorescence polarization, ChemBridge library | AID 687043, 2013 | inhibition, % at 100 µM | Hepatitis C virus NS3 helicase | 16,000 compounds, 1.6% hits | NS3h Cy5-dT15 DNA binding;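 active means inhibition above the average over every tested compound plus 3 SD, cut at about 40% in these data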
Cy5 interf NS3h – Cy5 fluorescence quenchers or enhancers, artefact control for HCV NS3 helicase inhibitor project, biochemical, ChemBridge library, Cy5 readout. Cy5-dT15 DNA with NS3h, fluorescence interference; actives lie on both sides; signal over control mean, under 1 quenches. fluorescence interference ratio at 100 µM. 16,000 compounds, 6% hits. AID 720488, 2013;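 active means compound fluorescence over control fluorescence at most 0.8, a quencher, or at least a set upper limit, an enhancer; inactive means ratio between 0.8 and the set upper limit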
HCV NS3h conf – HCV NS3 helicase inhibitors, retest, confirmation, biochemical, fluorescence polarization, ChemBridge library | shares compounds with HCV NS3h FP | 240 compounds, 20% hits | inhibition, % at 100 µM | NS3h binding to Cy5-dT15 DNA;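 active means percent inhibition of 50% or more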
SSB-DNA FP CB – E. coli SSB-DNA binding inhibitors, counter-screen for HCV NS3 helicase inhibitor project, biochemical, fluorescence polarization, selected ChemBridge compounds; shares compounds with HCV NS3h FP; 240 compounds, 40% hits; E. coli SSB binding Cy5-dT15; inhibition, % at 100 µM;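 active means inhibition of at least 50%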;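 further: displacers lower Cy5 polarization so higher inhibition means more SSB displaced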
Target sequence (P0AGE0 whole entry, looked up): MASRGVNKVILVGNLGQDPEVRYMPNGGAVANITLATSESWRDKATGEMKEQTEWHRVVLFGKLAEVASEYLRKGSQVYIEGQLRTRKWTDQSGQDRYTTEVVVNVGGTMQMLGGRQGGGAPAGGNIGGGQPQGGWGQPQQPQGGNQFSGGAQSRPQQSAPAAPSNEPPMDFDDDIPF
Cy5 SSB interf – Cy5 fluorescence interference with SSB-bound oligo, artefact control for HCV NS3 helicase inhibitor project, biochemical, E. coli SSB, selected ChemBridge compounds; shares compounds with HCV NS3h FP; Cy5-dT15/E. coli SSB fluorescence interference; actives lie on both sides; fluorescence interference ratio at 100 µM; 240 compounds, 8% hits;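 active means fluorescence interference ratio at or above 1.2, signal boosting, or at or below 0.8, signal quenching; inactive means ratio between 0.8 and 1.2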
Cy5 fluor confirm – Cy5-DNA-NS3h complex fluorescence interference, confirmation, artefact control for HCV NS3 helicase inhibitor project, biochemical, ChemBridge library | shares compounds with HCV NS3h FP | Cy5-dT15 DNA/NS3h fluorescence interference counterscreen | fluorescence interference ratio at 100 µM, hits read low | 240 compounds, 44% hits | AID 720489, 2013;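 active means fluorescence interference ratio at or below 0.8 quencher or at or above a set limitenhancer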
Each line names hits and unclear results; the compound was inactive in the other large screens (follow-up assays come after a bar, where shown); ! = a repeat was not active.

CCN1CCC2(CC1)CC(C)c1cccc(C)c1N2 (centres undefined)	none
Cc1ccc(N2C(=O)/C(=C/c3ccc(-c4cccc(C(=O)O)c4)o3)C(=O)NC2=S)cc1	HCV NS3h FP 83.0 | HCV NS3h conf 55.2 | SSB-DNA FP CB 104.9 | Cy5 SSB interf inactive | Cy5 fluor confirm inactive
CC(C)N1CCN(Cc2cc(Br)ccc2O)CC1	none
Cn1c(O)c(C=C2C=CC=N2)c(=O)[nH]c1=O	none
Cc1ccc(N2C(=O)NC(=O)/C(=C\C=C\c3ccccc3)C2=O)cc1	none
O=P(Oc1ccccc1)(Oc1ccccc1)C(NCc1ccccc1)c1ccccc1 (centres undefined)	none
Cc1cc([N+](=O)[O-])nn1CC(=O)Nc1ccc(Cl)cc1C(=O)c1ccccc1	Cy5 interf NS3h 0.569
CC1=[N+]([O-])C(C(=O)c2ccccc2)N(O)C1(C)C (centres undefined)	none
CCCc1ccc(OCCNc2ccc([N+](=O)[O-])c3cccnc23)cc1	none
Cc1cc(C=C2C(=O)NC(=O)NC2=O)c(C)n1-c1cccnc1	HCV NS3h FP 46.6 | HCV NS3h conf inactive | SSB-DNA FP CB inactive | Cy5 SSB interf inactive | Cy5 fluor confirm 0.76
COc1ccccc1N1C(=O)NC(=O)/C(=C\c2ccc(O)cc2)C1=O	none
O=C1/C(=C/c2ccccn2)N2CCC1CC2	none
O=C(Cn1c[n+]([N-][N+](=O)[O-])cn1)N1CCN(C(=O)Cn2c[n+]([N-][N+](=O)[O-])cn2)CC1	none
COc1ccccc1CNCCc1ccc(Cl)cc1	none
O=[N+]([O-])c1ccc(NCC(O)c2ccccc2)c2ncccc12 (centres undefined)	Cy5 interf NS3h 0.652
CCOc1ccc(N2C(=O)NC(=O)/C(=C\c3ccc(Sc4nc5ccccc5[nH]4)o3)C2=O)cc1	none
OC1C2CCCC1C(N1CCCCC1)CC2 (centres undefined)	none
O=[N+]([O-])c1ccc(NCCCO)c2ncccc12	none
CC1(C)C(=O)N(c2ccccc2)C(=O)N(c2ccccc2)C1=O	none
O=[N+]([O-])c1ccc(N2CCCC2)c(F)c1Br	none
COc1cccc(C=C2C(=O)NC(=O)NC2=O)c1	none
COC(=O)c1[nH]cnc1C(=O)Nc1ccc(Cl)cc1C(=O)c1ccccc1	Cy5 interf NS3h 0.72!
CC1=NN(c2ccccc2)C(=O)C1=Cc1c(O)[nH]c(=O)[nH]c1=O	Cy5 interf NS3h 0.707
O=C1NC(=S)NC(=O)C1=Cc1ccc(-c2cc(Cl)c([N+](=O)[O-])cc2Cl)o1	none
Cc1ccc(NC(=O)c2nc[nH]c2C(=O)Nc2ccc(Br)cc2C(=O)c2ccccc2)cc1	none
CC(Nc1ccc([N+](=O)[O-])c2cccnc12)c1ccc(Br)cc1 (centres undefined)	Cy5 interf NS3h 0.677
Cc1ccc(C)n1-c1ccc(N2CCNCC2)c([N+](=O)[O-])c1	Cy5 interf NS3h 0.317
COc1ccc(C=C2C(=O)NC(=S)NC2=O)c(OC)c1	Cy5 interf NS3h 0.775
Cc1ccc(-n2c(C)cc(/C=C3\C(=O)NC(=S)N(c4ccccc4)C3=O)c2C)cc1	none
O=C(Cn1c[n+]([N-][N+](=O)[O-])cn1)Nc1ccc(NC(=O)Cn2c[n+]([N-][N+](=O)[O-])cn2)cc1	Cy5 interf NS3h 0.757
COC(=O)C(=O)/C(=C\c1ccc(-c2ccccc2[N+](=O)[O-])o1)C(=O)c1ccccc1	none
O=C1NC(=O)N(c2ccccc2)C(=O)/C1=C\c1ccc(-c2ccc(C(=O)O)cc2)o1	HCV NS3h FP 83.1 | HCV NS3h conf 91.2 | SSB-DNA FP CB 93.9 | Cy5 SSB interf inactive | Cy5 fluor confirm 0.76
Cc1cc(C=C2C(=O)NC(=O)NC2=O)c(C)n1C	none
COc1ccc2[nH]cc(CCN)c2c1	Cy5 interf NS3h 0.756
Cc1cc(OCc2ccc(Cl)cc2)c2c3c(c(=O)oc2c1)CCC3	none
O=C(Nc1ccc(Cl)cc1C(=O)c1ccccc1)c1cncc(Br)c1	none
O=C1NC(=S)N(c2ccccc2)C(=O)/C1=C/c1ccc(-c2ccc(C(=O)O)c(Cl)c2)o1	HCV NS3h FP 68.2 | HCV NS3h conf 65.8 | SSB-DNA FP CB 95.1 | Cy5 SSB interf inactive | Cy5 fluor confirm inactive
CCCCC1(C)NCCN2C(=O)CSC21 (centres undefined)	none
CCN1CCN(c2ccc(C(F)(F)F)cn2)CC1	none
